SMILES strings stand for the structures. Where a name gives a salt, the structure may show the parent alone. ± gives the standard deviation of the averaged measurements. The full ranking holds about 1,100 compounds; the median of “day of extracellular matrix detachment from plate” is about 16, and the lowest 2% start at about 10. For the sample, the lowest values were picked, then their nearest neighbours and some compounds at random.

The experiment has as its system RDEB dermal fibroblasts EB71. The experiment in a line: day of extracellular matrix detachment from plate (days); higher = delayed detachment (less fibrotic matrix). The settings on record: compound concentration: 10 uM.
In the case of `CN1CCC(=C2c3ccccc3CCn3c(C=O)cnc32)CC1` [Alcaftadine], the “day of extracellular matrix detachment from plate” value (“day” for short) was 19.3 ± 2.5.

With `O=C([O-])c1ccccc1O.[Na+]` [Sodium salicylate], the “day” value was determined as 14.

`O=C(O[C@H]1CN2CCC1CC2)N1CCc2ccccc2[C@@H]1c1ccccc1` [Solifenacin succinate]: the “day” value is 27.3 ± 2.9.

As for `CN(C)[C@@H]1C(O)=C(C(N)=O)C(=O)[C@@]2(O)C(O)=C3C(=O)c4c(O)ccc(Cl)c4[C@@](C)(O)[C@H]3C[C@@H]12` [Chlortetracycline HCl], the “day” value is 23 ± 6.9.

Turning to `COc1ccc(CNc2nc(N3CCC[C@H]3CO)ncc2C(=O)NCc2ncccn2)cc1Cl` [Avanafil], the “day” value was 18.

Take `CC[C@@H]1/C=C(\C)C[C@H](C)C[C@H](OC)[C@H]2O[C@@](O)(C(=O)C(=O)N3CCCC[C@H]3C(=O)O[C@H](/C(C)=C/[C@@H]3CC[C@H](Cl)[C@H](OC)C3)[C@H](C)[C@@H](O)CC1=O)[C@H](C)C[C@@H]2OC` [Pimecrolimus]: the “day” value was determined as 17.7 ± 4.

Regarding `CN1CCOC(c2ccccc2)c2ccccc2C1` (stereo not drawn) [Nefopam HCl], the “day” value stood at 20.

In the case of `CO[C@H]1/C=C/O[C@@]2(C)Oc3c(C)c(O)c4c(O)c(c(/C=N/N5CCN(C)CC5)c(O)c4c3C2=O)NC(=O)/C(C)=C\C=C\[C@H](C)[C@H](O)[C@@H](C)[C@@H](O)[C@@H](C)[C@H](OC(C)=O)[C@@H]1C` [Rifampin], the “day” value was found to be 12.

`CCCS(=O)(=O)Nc1ccc(F)c(C(=O)c2c[nH]c3ncc(-c4ccc(Cl)cc4)cc23)c1F` [Vemurafenib (PLX4032, RG7204)]: the “day” value was determined as 14 ± 1.7.

In the case of `Clc1ccc(CCC(Cn2ccnc2)Sc2c(Cl)cccc2Cl)cc1` (stereo not drawn) [Butoconazole nitrate], the “day” value turned out to be 16.

Regarding `Nc1ccc(S(=O)(=O)Nc2ncccn2)cc1` [Sodium sulfadiazine], the “day” value is 18.2 ± 3.1.

On to `Nc1ccc(S(=O)(=O)Nc2ncccn2)cc1` [Sulfadiazine], for which the “day” value is 12.

Take `N=C(N)NC(=N)N1CCOCC1` [Moroxydine HCl]: the “day” value was found to be 19.3 ± 6.3.

As to `Cc1cc(-n2c(=O)[nH]c(=O)n(C)c2=O)ccc1Oc1ccc(SC(F)(F)F)cc1` [Toltrazuril], the “day” value was 15.7 ± 2.9.

Turning to `Clc1ccc(Nc2nnc(Cc3ccncc3)c3ccccc23)cc1` [Vatalanib (PTK787) 2HCl], the “day” value stood at 25.

For the compound `CNC(=O)[C@H](Cc1c[nH]c2ccccc12)NC(=O)[C@@H](CC(=O)NO)CC(C)C` [Ilomastat (GM6001, Galardin)], the “day” value was 15.

Turning to `CNC(=O)[C@H](Cc1ccccc1)NC(=O)[C@H](CC(C)C)[C@H](CSc1cccs1)C(=O)NO` [Batimastat (BB-94)], the “day” value was found to be 9 ± 1.7.

`CNC(=O)[C@@H](NC(=O)[C@H](CC(C)C)[C@H](O)C(=O)NO)C(C)(C)C` [Marimastat(BB-2516)]: the “day” value was 11.7 ± 1.1.

For the compound `O=c1ccc2ccc(OCCCCN3CCN(c4cccc5sccc45)CC3)cc2[nH]1` [Brexpiprazole], the “day” value worked out at 17.

Consider `CC(C)[C@H](N)C(=O)OCCOCn1cnc2c(=O)nc(N)[nH]c21` [Valaciclovir HCl], for which the “day” value came out at 15.7 ± 6.3.

For the compound `OCCOc1ccc(/C(=C(/CCCl)c2ccccc2)c2ccccc2)cc1` [Ospemifene], the “day” value stood at 13.

In the case of `Cc1ccc(C(=O)C(C)CN2CCCCC2)cc1` (stereo not drawn) [Tolperisone HCl], the “day” value turned out to be 13.

As to `CCCCN1CCCCC1C(=O)Nc1c(C)cccc1C` (stereo not drawn) [Bupivacaine HCl], the “day” value amounted to 19.3 ± 6.3.

With `CO[C@H]1C[C@@H]2CC[C@@H](C)[C@@](O)(O2)C(=O)C(=O)N2CCCC[C@H]2C(=O)O[C@H]([C@H](C)C[C@@H]2CC[C@@H](OCCO)[C@H](OC)C2)CC(=O)[C@H](C)/C=C(\C)[C@@H](O)[C@@H](OC)C(=O)[C@H](C)C[C@H](C)/C=C/C=C/C=C/1C` [Everolimus (RAD001)], the “day” value worked out at 25.

Consider `CC[C@H]1[C@@H](O)[C@@H]2[C@H](CC[C@]3(C)[C@@H]([C@H](C)CCC(=O)O)CC[C@@H]23)[C@@]2(C)CC[C@@H](O)C[C@@H]12` [Obeticholic Acid], for which the “day” value came out at 16.3 ± 1.1.

Turning to `C#C[C@]1(O)CC[C@H]2[C@@H]3CCC4=CCCC[C@@H]4[C@H]3C(=C)C[C@@]21CC` [Desogestrel], the “day” value came to 17.

Take `Cc1cc(C#N)cc(C)c1Oc1nc(Nc2ccc(C#N)cc2)nc(N)c1Br` [Etravirine (TMC125)]: the “day” value stood at 18.

`C=C(c1ccc(C(=O)O)cc1)c1cc2c(cc1C)C(C)(C)CCC2(C)C` [Bexarotene]: the “day” value was found to be 9.

For `CC1(C)CCC(C)(C)c2cc(NC(=O)c3ccc(C(=O)O)cc3)ccc21` [Tamibarotene], the “day” value came out at 19.

In the case of `Cc1ccc([C@@H]2O[C@H](CO)[C@@H](O)[C@H](O)[C@H]2O)cc1Cc1ccc(-c2ccc(F)cc2)s1` [Canagliflozin], the “day” value was 18.

For `Oc1cc(O)c(Cl)cn1` [Gimeracil], the “day” value came to 12.

With `O=C(O)c1cc(/N=N/c2ccc(O)c(C(=O)O)c2)ccc1O` [Olsalazine Sodium], the “day” value was 17.3 ± 2.9.

As to `CC(C)NC[C@H](O)COc1ccc(CCOCC2CC2)cc1` [Levobetaxolol HCl], the “day” value came out at 16 ± 3.5.

For the compound `C[C@]12CC[C@H](O)CC1=CC[C@@H]1[C@@H]2CC[C@]2(C)C(n3cnc4ccccc43)=CC[C@@H]12` [Galeterone], the “day” value was determined as 20 ± 1.7.

For `CCOC(=O)CC(=O)N1CCSC1COc1ccccc1OC` (stereo not drawn) [Moguisteine], the “day” value is 15.3 ± 2.3.

On to `Clc1ccc2c(c1)CCc1cccnc1C2=C1CCNCC1` [Desloratadine], for which the “day” value was found to be 28.

`NC(=O)C(c1ccccc1)(c1ccccc1)[C@@H]1CCN(CCc2ccc3c(c2)CCO3)C1` [Darifenacin HBr]: the “day” value was found to be 23.2 ± 7.2.

Take `CC(C)/N=c1\cc2n(-c3ccc(Cl)cc3)c3ccccc3nc-2cc1Nc1ccc(Cl)cc1` [Clofazimine]: the “day” value came out at 13.

As to `C[C@@H]1O[C@@H](OC[C@H]2O[C@@H](Oc3c(-c4ccc(O)c(O)c4)oc4cc(O)cc(O)c4c3=O)[C@H](O)[C@@H](O)[C@@H]2O)[C@H](O)[C@H](O)[C@H]1O` [Rutin], the “day” value was determined as 18.3 ± 8.1.

For the compound `CNC[C@H](O)[C@@H](O)[C@H](O)[C@H](O)CO` [Meglumine], the “day” value came out at 12.

For `OCCOCCN1CCN(C(c2ccccc2)c2ccc(Cl)cc2)CC1` (stereo not drawn) [Hydroxyzine 2HCl], the “day” value is 18.

With `O=C(O)COCCN1CCN(C(c2ccccc2)c2ccc(Cl)cc2)CC1` (stereo not drawn) [Cetirizine DiHCl], the “day” value turned out to be 10.3 ± 1.1.

For `Cc1cccc(CN2CCN(C(c3ccccc3)c3ccc(Cl)cc3)CC2)c1` (stereo not drawn) [Meclizine 2HCl], the “day” value came out at 12.
